The source of these data is publication PMC5540273 (PLoS ONE, 2017).

The structures appear in SMILES notation.
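Note: KINOMEscan kinase panel screen.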

The assay concerns SLK. The following applies: concentration: 1 μM,replicates: in singlicate; n = 1.
With `COc1cccc(C2=C(Nc3cccc(Cl)c3)C(=O)NC2=O)c1` [SB-341556], the “%Inh” value was 92.2%.
As for `CCn1c(-c2nonc2N)nc2cncc(CNC3CCNCC3)c21.Cl` [SB-747651], the figure is 9%; as for `Cn1ccc2ncnc(Oc3ccc(NC(=O)Nc4cncc(C(F)(F)F)c4)c(Cl)c3)c21`, 20%.
As for `CN(c1ccccc1CNc1nc(Nc2ccc3c(c2)CC(=O)N3)ncc1C(F)(F)F)S(C)(=O)=O`, the figure is 94.8%; as for `COc1cccc(CNC(=O)NC2CCN(c3ccnc(Nc4cc(OC)c(OC)c(OC)c4)n3)C2)c1` (stereo not shown) [GSK1379765], 30%.
The same measure for `COc1cc(Nc2nccc(N3CCC(NC(=O)c4cccc(C#N)c4)C3)n2)cc(OC)c1OC` (stereo not shown) [GSK1379751]: 1%; for `COc1cc2nccc(Nc3ccc(Oc4ccccc4)cc3)c2cc1OC.Cl` [GI261656]: 26%; for `O=C(Nc1cccc(C(F)(F)F)c1)c1cccc(Oc2ccc3nccn3n2)c1`: 10%.
For `Nc1nccc(-c2ccc3c(N)n[nH]c3c2)n1` [GSK1034945], the “%Inh” value was 25%.
The same measure for `C[C@@H](Oc1cc(-n2cnc3cc(-c4cnn(C)c4)ccc32)sc1C(N)=O)c1ccccc1Cl` [GSK580432]: 99.7%; for `CCNCC(Cc1ccccc1)NC(=O)c1cc(Br)c(-c2ccnc3[nH]ccc23)s1.Cl.Cl` (stereo not shown) [GSK1383280]: 0%; for `O=C(Nc1ccc(Oc2ccc3nc(NC(=O)C4CC4)cn3n2)c(F)c1)c1cccn(-c2ccccc2)c1=O`: 0%.
The same measure for `N#Cc1cccc(C(=O)NC2CCN(c3ccnc(Nc4ccc(F)cc4)n3)C2)c1` (stereo not shown) [GSK1379708]: 16%; for `CSc1nccc(-c2c(-c3ccc(F)cc3)ncn2CCCN2CCOCC2)n1.Cl` [SB-217146]: 0%.
As to `COc1cccc(OC)c1C(=O)Nc1cccc(-c2nn3ccccc3c2-c2ccnc(Nc3cccc(F)c3)n2)c1` [GSK361065], the “%Inh” value is 41%.
`O=C(NOCC1CC1)c1cc(Br)c(F)c(F)c1Nc1ccc(I)cc1Cl`: the “%Inh” value is on record as 3%.
Take `Cc1ccc(CC(=O)N2CCc3cc(-c4cn(C)c5ncnc(N)c45)ccc32)cc1` [GSK2634758]: the “%Inh” value was determined as 59%.
As to `CC(C)c1nc(-c2cccc(NS(=O)(=O)c3ccccc3)c2)c(-c2ccnc(Nc3ccc4c(c3)CN(C)CC4)n2)s1` [GSK1649598], the “%Inh” value amounted to 88%.
In the case of `Cc1ccc(C(=O)Nc2ccc(Oc3ccc4nc(NC(=O)C5CC5)cn4c3)c(F)c2)c(=O)n1-c1ccccc1`, the “%Inh” value is 79%.
As for `c1ccc(Oc2ccc(Nc3ccnc4ccc(-c5ccccn5)cc34)cc2)cc1` [GW407034], the figure is 10%; as for `O=C(Nc1n[nH]c2cc(-c3ccco3)ccc12)C1CC1` [SB-737447], 13%; as for `C[C@@H]1CNc2c(sc3ccc4nc(-c5ccc(O)cc5)ccc4c23)C(=O)N1`, 0%.
Turning to `CCn1c(-c2nonc2N)nc2cncc(Br)c21` [SB-738004], the “%Inh” value came out at 0%.
As for `CS(=O)c1ccc(-c2coc3ccc(-c4n[nH]c(=O)o4)cc23)cc1` (stereo not shown), the figure is 9%; as for `CN1CCN(CCCNc2nccc(-c3c(-c4ccc(F)cc4)nn4cc(C(N)=O)ccc34)n2)CC1` [GW622475], 63%.
As for `CC(C(=O)NC1CCN(c2ccnc(Nc3ccc(F)cc3)n2)C1)c1ccc(Cl)cc1` (stereo not shown) [GSK1379713], the figure is 17%; as for `CC(=O)c1c(-c2ccncc2)[nH]c(-c2ccncc2)c1C` [GW493036], 0%.
As for `CS(=O)(=O)c1cccc(CNc2nc(Nc3ccc4c(c3)[C@@H]3C[C@@H]4CNC3=O)ncc2C(F)(F)F)c1`, the figure is 98.2%; as for `FC(F)(F)c1cc(Br)cc(Nc2nccc(-c3cnn4ncccc34)n2)c1` [GW810578], 13%; as for `CC(=O)Nc1ccc(-c2cc3ncnc(SCC(=O)O)c3s2)cc1`, 18%.
Turning to `NC(=O)Nc1sc(-c2ccc(F)cc2)cc1C(N)=O` [GW789449], the “%Inh” value came to 25%.
For the compound `CN(c1cccc(CNc2nc(Nc3ccc4c(c3)CC(=O)N4)ncc2C(F)(F)F)c1)S(C)(=O)=O`, the “%Inh” value is given as 33%.
For the compound `COC(=O)Nc1nc2cc(Oc3ccc(NC(=O)Nc4cc(C(F)(F)F)ccc4Cl)cc3)ccc2[nH]1.Cl` [GW697465], the “%Inh” value was 63%.
As for `COc1ccc(Nc2nccc(N3CCC(NC(=O)c4cccc(C#N)c4)C3)n2)cc1` (stereo not shown) [GSK1379730], the figure is 30%.
